Luciferase inh: Firefly luciferase inhibition profiling of diverse chemical library using quantitative high-throughput screening; Luciferin 4-monooxygenase (Photinus pyralis), P08659; purified P. pyralis luciferase, luminescence, biochemical; Potency, µM (titrated, usually from 115 µM), most hits filed as inhibitors; 76,000 tested, 2.5% active; AID 1347043, 2019; also: nearly all actives have a fitted effect of over 65% in size
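Purified 10nM P. pyralis luciferase with 10uM D-luciferin and 10uM ATP in 50mM Tris acetate pH 7.5, 10mM Mg acetate, 0.01% Tween-20, 0.05% BSA. qHTS titration; luminescence read by CCD imager.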
hNpr1 antagonist: Natriuretic polypeptide receptor (hNpr1) antagonism - Primary qHTS; 76,000 tested, 1.6% active; Potency, µM (series often up to 46.3 µM), usual class: inhibitors; Atrial natriuretic peptide receptor 1 (Homo sapiens), P16066; HEK293 hNpr1 GloSensor cGMP, ANP-stimulated luminescence; calls by dose curve; also: nearly all actives have a fitted effect of over 60% in size
Target sequence (P16066 whole entry, looked up): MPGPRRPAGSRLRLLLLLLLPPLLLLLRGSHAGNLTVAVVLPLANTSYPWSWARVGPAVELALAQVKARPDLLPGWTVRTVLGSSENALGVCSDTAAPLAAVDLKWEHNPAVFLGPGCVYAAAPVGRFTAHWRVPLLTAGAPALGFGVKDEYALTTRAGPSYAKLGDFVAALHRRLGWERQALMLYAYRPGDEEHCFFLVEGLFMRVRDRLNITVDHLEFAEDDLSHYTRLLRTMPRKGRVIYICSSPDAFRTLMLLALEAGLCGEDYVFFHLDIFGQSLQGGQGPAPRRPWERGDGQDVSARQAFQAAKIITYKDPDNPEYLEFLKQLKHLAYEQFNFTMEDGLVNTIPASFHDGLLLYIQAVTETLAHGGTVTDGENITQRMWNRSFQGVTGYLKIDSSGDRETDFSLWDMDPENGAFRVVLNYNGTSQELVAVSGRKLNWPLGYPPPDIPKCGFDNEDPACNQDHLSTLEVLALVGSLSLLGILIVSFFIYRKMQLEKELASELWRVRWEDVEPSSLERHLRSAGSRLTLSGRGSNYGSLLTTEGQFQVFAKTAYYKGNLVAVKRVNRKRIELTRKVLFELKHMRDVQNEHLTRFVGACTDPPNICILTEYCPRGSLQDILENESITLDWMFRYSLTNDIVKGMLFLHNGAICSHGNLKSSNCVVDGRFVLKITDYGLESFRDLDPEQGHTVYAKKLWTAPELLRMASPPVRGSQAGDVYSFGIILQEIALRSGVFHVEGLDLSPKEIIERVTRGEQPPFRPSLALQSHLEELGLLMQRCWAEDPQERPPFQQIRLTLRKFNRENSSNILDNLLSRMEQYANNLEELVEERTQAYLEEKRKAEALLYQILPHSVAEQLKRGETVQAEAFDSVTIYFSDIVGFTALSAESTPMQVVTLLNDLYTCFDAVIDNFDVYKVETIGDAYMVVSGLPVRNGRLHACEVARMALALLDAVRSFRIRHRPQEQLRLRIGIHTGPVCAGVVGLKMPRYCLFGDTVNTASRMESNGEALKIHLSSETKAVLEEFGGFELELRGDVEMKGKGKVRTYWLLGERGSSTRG
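Compound pre-incubated 30 min at room temperature on GloSensor-loaded HEK293 cells stably carrying hNpr1 and the pGS-40F cGMP biosensor. Stimulation uses hNppA at 0.1 nM final; luminescence is taken at baseline and 20 min post-agonist.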
HEK cytotox: Cytotoxic Profiling in HEK 293 Cell Line of Diverse Libraries Using Quantitative High-Throughput Screening; HEK 293 viability, ATP luminescence (CellTiter-Glo), 48-72 h; Potency, µM (top dose mostly 115 µM), actives largely listed as inhibitors; 94,000 tested, 6.6% active; AID 1345083, 2018; also: nearly all actives have a fitted effect of over 60% in size
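Cells seeded first (HEK 293, 250 cells/well), then compound added by pintool. Incubation ran 48 or 72 hr at 37 degree Celsius. CellTiter-Glo was added and luminescence imaged after 10 min at room temperature.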
NIH3T3 tox: Cytotoxic Profiling in NIH 3T3 Cell Line of Diverse Libraries Using Quantitative High-Throughput Screening. NIH 3T3 viability, CellTiter-Glo ATP luminescence, 48-72 h. 94,000 tested, 4.3% active. AID 1345082, 2018. Potency, µM (doses to about 96.7 µM), most hits filed as inhibitors; also: nearly all actives have a fitted effect of over 55% in size
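First NIH 3T3 cells are plated at 400 cells/well; next compound is pinned in; then plates incubate 48 or 72 hr at 37 °C; finally CellTiter-Glo is added and luminescence read after 10 min.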
A number is an active result; i = inactive; ? = inconclusive; nt = no result shown. This is a sample that favours compounds with a hit; in the whole collection about 11% have one here. Unless noted, calls follow the shape of the dose curve; as a rule, active = well fitted curve in the direction sought with a large enough effect; inconclusive = small, poorly fitted or top-dose-only effect, or another doubt; inactive = no such curve, though single readings can be large; an effect the other way counts as inactive or inconclusive.

SMILES	Luciferase inh	hNpr1 antagonist	HEK cytotox	NIH3T3 tox
Cc1cc(C(=O)N2CC(c3nnc(C(C)C)o3)C3(CCOCC3)C2)n(C)n1 (centres undefined)	i	i	i	i
Cc1ccc(CN2C(=O)COC[C@H]2C(=O)Nc2ccc(F)c(F)c2)cc1	nt	nt	i	i
COc1ccc(-c2cc(-c3ccc(N4CCOCC4)nc3)cn3cncc23)cc1	?	i	?	?
COc1cccc(CN2CCc3c(cc(C(=O)Nc4ccc(C)cc4C)n3C)C2)c1	15.8µM	i	?	?
O=C(c1ccc(-n2cnnn2)cc1O)N1CCCC(CCc2ccc(F)cc2)C1 (centres undefined)	i	?	35µM	?
O=C(Nc1cccc(C(F)(F)F)c1)c1nc2c(o1)CCN(Cc1ccccc1)CC2	i	i	?	?
COCCN1CCCC[C@]2(C[C@H](C(=O)O)[C@H](c3ccco3)N2C(=O)CC(C)(C)C)C1=O	nt	nt	i	?
O=C(c1ccccc1F)N1CCC2(C1)C(=O)N(CCc1ccccc1)c1ccccc12 (centres undefined)	i	i	39.8µM	?
O=C(c1ccccc1OC1CCN(C2Cc3ccccc3C2)CC1)N1CCCCC1	i	i	?	i
COCCCn1c(=O)c(C(=O)N2CCN(C(=O)C(C)(C)C)CC2)nc2cccnc21	nt	nt	i	i
CCN1CCN(CCNC(=O)Cc2cccn2-c2ccc(C)cc2)CC1	i	i	i	i
Cn1c(C(=O)N2CCC(N3CCCCC3)CC2)cc2c1CCN(Cc1cccc(F)c1)C2	i	i	?	?
CCn1nccc1C(=O)NCc1cc(C)cc2c(C)c(-c3ccccc3)[nH]c12	15.8µM	?	28.2µM	39.8µM
COc1cccc(-c2ccc(CN3CCCC(NC(=O)c4ccccc4)C3)cc2)c1 (centres undefined)	nt	nt	22µM	40µM
Cc1cccc(-c2cnc3n[nH]c(-c4ccccc4)c3n2)c1	i	i	70.8µM	?
CN1CCCN(S(=O)(=O)c2cccc(Br)c2)c2ccccc21	i	i	39.8µM	?
O=C(NCc1ccccn1)c1nc2sccn2c1-c1ccc(F)cc1	nt	nt	i	?
COc1ccc(-c2ccc3ncc(Nc4ccc5c(c4)OCCO5)n3n2)cc1OC	20µM	i	45µM	?
c1ccc(CCN2CCNc3cc(NCc4cccnc4)ncc3C2)cc1	i	i	50.1µM	50.1µM
COc1ccc(Nc2ccnc(N3CCN(C(=O)Cc4cccc(Cl)c4)CC3)n2)cc1	nt	nt	?	28.2µM
c1ccc(-c2cc(CC3(NCC4CCCCC4)COC3)no2)cc1	i	?	100µM	?
Cc1ccc(C(=O)NC2CCN(Cc3cccc(-c4ccc(F)c(F)c4)c3)CC2)cc1	nt	nt	?	35.5µM
Cc1nn(CCC#N)c(C)c1[C@@H]1C=C[C@@H](NC(=O)NC(C)C)C1	i	i	i	?
COc1ccc(C(=O)N2CCN(C(=O)c3nnn4c3COC(c3ccc(Cl)cc3)C4)CC2)cc1 (centres undefined)	i	i	i	i
COC(=O)C1=C(C)N=C2SC=C(CC(=O)N3CCCC3)N2C1c1ccc(C)cc1C (centres undefined)	i	?	?	25.1µM
SMILES	Luciferase inh	hNpr1 antagonist	HEK cytotox	NIH3T3 tox
O=C1CC(c2ccccc2)N(Cc2ccc(F)cc2F)CCCCCCN1 (centres undefined)	i	i	?	?
O=C(NCc1ccnc2[nH]ccc12)c1ccc2ccccc2n1	?	?	89µM	?
COCCOc1ccc(-c2noc([C@@H]3CCCN3C3CCCCC3)n2)cn1	i	i	100µM	i
COc1ccc(OC)c(-c2cnc3[nH]cc(CC(=O)NCc4cccnc4)c3c2)c1	i	?	?	?
CC(C)CNC(=O)N1CC(Oc2ccccc2-c2nc(-c3ccccc3)no2)C1	?	i	?	?
c1ccc(CCCN2CC[C@H](c3nc4ccccc4s3)C2)cc1	?	i	100µM	89.1µM
C[C@@H](NC(=O)c1cc(-c2ccc(C(F)(F)F)cc2)nc2c1cnn2C)c1ccccc1	nt	nt	i	i
Cc1cc(C2CC(C(=O)NCCc3ccccc3)CN(C(=O)C3CC3)C2)ccc1F (centres undefined)	i	i	?	32µM
CCCCn1c(=O)c(C(=O)N2CCN(C(=O)c3ccccc3Cl)CC2)nc2cccnc21	nt	nt	i	i
CCOC(=O)C1(Cc2cccc(C(F)(F)F)c2)CCN(Cc2ccc(COC)o2)CC1	i	?	?	?
COc1ccc(Nc2ccnc(N3CCC(C(=O)N4CCOCC4)CC3)n2)cc1	nt	nt	i	i
COCCn1c(=O)c(C(=O)NCCCc2ccccc2)nc2cccnc21	nt	nt	i	i
Cc1cccc(-c2cccc(CN3CCC(NC(=O)Cc4ccccn4)CC3)c2)c1	nt	nt	?	44.7µM
COc1ccc(-c2cn3c(n2)CO[C@@H](CNC(=O)C2CCCC2)C3)cc1	28.2µM	i	i	i
O=C(NC1CCN(c2cc(-c3ccccc3)[nH]n2)C1)c1ccc2cc[nH]c2c1 (centres undefined)	i	i	?	?
CNC(=O)c1cccc(-c2cnc3[nH]cc(CC(=O)N(C)C)c3c2)c1	?	i	?	?
c1cncc(-c2cnc3n[nH]c(-c4ccc5c(c4)OCO5)c3n2)c1	i	i	28.2µM	?
CC1Oc2ccc(NC(=O)c3ccccc3F)cc2CN(C2CCCc3ccccc32)C1=O (centres undefined)	i	i	?	?
O=C(NCCc1ccccc1)c1ccc2nnc(C3CC3)n2c1	nt	nt	i	?
CN(C)C[C@@H]1CN(c2ccccn2)C[C@H]1NC(=O)c1cccn1C	i	i	i	i
CN(C)c1ccc(-c2ccnc(N[C@H]3CO[C@H]4[C@@H]3OC[C@@H]4NC(=O)NCc3ccccc3)n2)cc1	?	i	32µM	22µM
CCC(C)NC(=O)C1CCCN1Cc1ccc(-c2cncnc2)cc1 (centres undefined)	nt	nt	i	i
Cc1oc2ccn(Cc3cccc(F)c3)c(=O)c2c1C(=O)NCC1CCCCC1	i	i	40µM	40µM
CCCCNC(=O)c1cccc2c1CCN2S(=O)(=O)c1ccc(C)cc1	i	?	18µM	?
O=C(NCc1ccc(Cl)cc1)c1ccc2nnc(-c3cc(C(F)(F)F)cc(C(F)(F)F)c3)n2c1	nt	nt	14.1µM	?
SMILES	Luciferase inh	hNpr1 antagonist	HEK cytotox	NIH3T3 tox
COc1ccc(CNC(=O)CC[C@H]2CNC(=O)[C@@H]3[C@@H](CCN3C(C)C)N2C)cc1	i	i	i	i
CC1=NS(=O)(=O)N(C)C=C1C(=O)OCc1noc(-c2ccccc2Cl)n1	?	11.2µM	?	?
COc1cc(OC)cc(C(=O)N2CCC3(CC2)N=C(c2ccccc2)NO3)c1	i	i	i	i
COc1cccc(NC(=O)O[C@@H]2CC[C@]3(C)[C@H](CC[C@H]4OC(=O)C[C@H]43)[C@]2(C)CO)c1	i	i	?	i
C=CCn1cc2c3c(cccc31)[C@H](CC(C)C)N[C@H](C(=O)N1CCN(CCOC)CC1)C2	i	i	?	i
COc1cccc(-c2cc(C(=O)N3CCC(c4ccccc4)CC3)c3cnn(C)c3n2)c1	nt	nt	35µM	?
C[C@@H]1CN(C(=O)Cc2cccnc2)C[C@H]1c1nc(-c2ccncc2)no1	i	i	i	i
O=c1c2nc(Nc3cccc(F)c3)ccc2ncn1-c1cccnc1	i	?	?	?
CCN(CC)C(=O)N1CCC(c2noc(COc3ccc(F)cc3)n2)C1 (centres undefined)	nt	nt	44.7µM	?
COc1ccc(CC(=O)Nc2ccc([C@@H](O)[C@H]3COCC(=O)N3CC(C)C)cc2)cc1	i	i	i	i

Source: PubChem (National Center for Advancing Translational Sciences (NCATS))
